Data on 48 molecules can be found in PubChem BioAssay AID720541 (National Center for Advancing Translational Sciences (NCATS), 2013).

Screen size: about 1,300 compounds; about 420 (32%) were called active. Roughly 32% stayed inconclusive and do not appear here. The list shows a part of the results. A number with no mark means an inactive call. Calls come from the whole dose curve; as a rule, active = well fitted inhibition curve with a large enough effect; inconclusive = small, poorly fitted or top-dose-only effect; inactive = no such curve, though single readings can be large or run the other way.
% is set by controls: 0 for no effect and ±100 for the full control effect; potency is the fitted concentration of half-maximal effect.

The experiment has as its target C-terminal-binding protein 1 (Homo sapiens) (UniProt Q13363). The experiment can be described thus: qHTS for Inhibitors of the Phosphatase Activity of Eya2: Carboxyl-terminal binding protein (CtBP) Counterscreen for Cherry-picked Compounds. Note: nearly all actives have a fitted effect of over 65% in size. As to conditions: purified protein-protein binding, AlphaScreen, 3 h; series mostly up to 46.1 µM; activity change, negative = inhibition: at the top concentration. The gist of the method:
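Cherry-picked compounds (final 2.5 nM–46 uM) were incubated 2 h at RT with 25 nM CtBP-6xHIS and 25 nM GST-E1A. Alpha beads (20 ug/mL) were then added for 1 h, light-protected; DMSO and E1A peptide inhibitor wells set the normalization.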
For `O=C(O)c1cccc(N2C(=O)c3cccc(Oc4ccc(Cl)cc4)c3C2=O)c1`, the “activity change, negative = inhibition” value was 8%.

For `Cc1cc(Br)c(NC(=O)c2ccccc2[N+](=O)[O-])cc1C`, the “activity change, negative = inhibition” value is 0.85%.

In the case of `O=C(CSc1nnc2c3ccccc3c3ccccc3c2n1)Nc1ccccc1F`, the Potency was 12 µM (active).

As to `O=C(Nc1nc(-c2ccccn2)cs1)C1CC(=O)N(c2ccc3c(c2)OCCO3)C1` (stereo not drawn), the Potency was 6.01 µM (active).

In the case of `CCOC(=O)N1CCC(NC(=O)c2cc3c(-c4ccccc4F)nn(C)c3s2)CC1`, the “activity change, negative = inhibition” value is 6.05%.

Take `O=C(CNC(=O)c1cccs1)OCC(=O)c1ccc(Cl)cc1`: the “activity change, negative = inhibition” value was 9.32%.

For `COc1cc(NC(=O)c2ccc(S(=O)(=O)N(C)c3ccccc3)cc2)cc(OC)c1`, the “activity change, negative = inhibition” value was -17%.

In the case of `CN(C)c1ccc(C2C=Cc3ccccc32)c2ccccc12` (stereo not drawn), the Potency was 9.53 µM (active).

As for `Cn1c(-c2cc(Cl)ccc2O)nc2c1c(=O)[nH]c(=O)n2Cc1ccccc1`, the “activity change, negative = inhibition” value was 7.81%.

As for `O=C1c2cccc3cccc(c23)C(=O)N1CCCN1CCN(c2ccc(F)cc2)CC1`, the “activity change, negative = inhibition” value is -28.8%.

As for `N[C@@H](Cc1cnc[nH]1)C(=O)Nc1ccc2ccccc2c1`, the Potency was 19 µM (active).

Consider `COc1ccc(S(=O)(=O)c2c(O)c3ccc(C(=O)Nc4cccc(F)c4)cc3[nH]c2=O)cc1`, for which the Potency was 0.536 µM (active).

Take `COc1ccc(-c2c(N)cnc(C(=O)O)c2C)c(OCc2ccccc2)c1OC`: the Potency was 12 µM (active).

Take `CN(C)CCCN1c2ccc(O)cc2Sc2ccc(Cl)cc21`: the Potency was 12 µM (active).

For the molecule `O=C(NC1CCCC1)c1cc(=O)[nH]c2ccccc12`, the “activity change, negative = inhibition” value was 20.1%.

As to `O=C(Nc1nc2c(F)cc(F)cc2s1)c1ccc([N+](=O)[O-])o1`, the “activity change, negative = inhibition” value is -19.4%.

`Cc1ccc2c(/C=C/c3ccc(N(C)C)cc3)c(C)cnc2c1`: the Potency was 10.7 µM (active).

For the molecule `CCOC(=O)c1cc2c(N)c(C(=O)c3ccc(Br)cc3)sc2[nH]c1=O`, the Potency was 1.9 µM (active).

On to `CC(C)Nc1nnc(SCC(=O)Nc2ccc3c(c2)C(=O)c2ccccc2C3=O)s1`, for which the Potency was 5.36 µM (active).

Regarding `CCCCC(=O)NC(c1cccc([N+](=O)[O-])c1)c1ccc2cccnc2c1O` (stereo not drawn), the “activity change, negative = inhibition” value was -69.6%.

On to `COc1ccccc1N1CCN(C(=O)c2ccc(-c3nc4ccccc4s3)o2)CC1`, for which the “activity change, negative = inhibition” value is -28.7%.

For the molecule `Cc1cnc2ccc(I)cc2c1/C=C/c1ccc(N(C)C)cc1`, the Potency was 10.7 µM (active).

Consider `S=C(NCCCc1cnc[nH]1)NCCCN(Cc1ccc(Cl)cc1)c1ccc(-c2ccccc2)cn1`, for which the Potency is 15.1 µM (active).

As for `O=C(O)c1ccc(-c2ccc(/C=c3/sc4nc5ccccc5n4c3=O)o2)cc1Cl`, the Potency is 4.26 µM (active).

On to `O=C(O)c1ccc2c(c1)C(=O)N(c1ccc(/C=C/C(=O)c3ccccc3)cc1)C2=O`, for which the “activity change, negative = inhibition” value is -12.8%.

For `Cc1cc2oc(C(=O)N(Cc3ccc(N(C)C)cc3)CC3CCCO3)c(C)c2cc1C` (stereo not drawn), the “activity change, negative = inhibition” value was -65.1%.

With `CCOC(=O)c1sc(NC(=O)CSc2nc(O)c(Cc3ccccc3)c(=O)[nH]2)nc1C`, the Potency is 16.9 µM (active).

Turning to `O=C(O)c1ccc(Nc2cnc3ccccc3n2)cc1`, the “activity change, negative = inhibition” value is -13.9%.

For `CN(C)c1ccc(-c2ccnc3c2CC(C)(C(=O)Nc2ccc(Cl)c(C(F)(F)F)c2)O3)cc1` (stereo not drawn), the “activity change, negative = inhibition” value was -29.7%.

With `CCOC(=O)/C(C#N)=C/c1ccc(OC(=O)c2ccccn2)cc1`, the Potency is 7.57 µM (active).

In the case of `COC(=O)c1ccc(OC(=O)c2cccnc2)cc1`, the “activity change, negative = inhibition” value is -29.8%.

On to `COc1ccc(C(NC(C)=O)c2cc(Cl)c3cccnc3c2O)cc1OC` (stereo not drawn), for which the Potency is 1.69 µM (active).

As to `O=C(Oc1ccc(-c2nnco2)cc1)c1ccco1`, the “activity change, negative = inhibition” value is -25.5%.

Take `COc1ccc2c(c1)sc1nc(=O)ccn12`: the “activity change, negative = inhibition” value was -21.2%.

Take `CC1(C)CC(=O)C(C2C3=C(CC(C)(C)CC3=O)Oc3c(Br)cc(Br)cc32)=C(O)C1` (stereo not drawn): the Potency was 4.78 µM (active).

Take `CC(C(=O)c1ccc(Br)cc1)[n+]1cccc2ccccc21` (stereo not drawn): the “activity change, negative = inhibition” value was 58.8%.

Turning to `COc1ccc(-c2nc(N)ncc2-c2csc(C)n2)c(O)c1`, the “activity change, negative = inhibition” value was -15.6%.

With `COc1ccccc1OCC(=O)Nc1ccc(C(=O)Nc2ccccc2C(=O)O)cc1`, the Potency is 16.9 µM (active).

Take `C[C@H](O)[C@@H]1CN2CCc3c([nH]c4ccc(-c5ccc6c(c5)OCO6)cc34)[C@@H]2C[C@@H]1N(C)C(=O)NC1CCCCC1`: the “activity change, negative = inhibition” value is -13.4%.

Turning to `COC(=O)c1sc2cc(C(F)(F)F)cnc2c1-c1cccnc1`, the “activity change, negative = inhibition” value was 2.52%.

Take `COc1cc(N(C)C)ccc1/C=C1\C=Cc2ccccc21`: the Potency was 8.49 µM (active).

For the molecule `O=C(Nc1ccc(Nc2ccccc2)cc1)c1ccc(Cl)cc1[N+](=O)[O-]`, the “activity change, negative = inhibition” value is -12.6%.

As for `COc1cc(CNCc2ccccn2)ccc1OCC(=O)NC1CCCCC1`, the “activity change, negative = inhibition” value was -40.3%.

Turning to `COc1ccccc1N1CCN(/N=C/C=C\c2ccccc2[N+](=O)[O-])CC1`, the Potency is 15.1 µM (active).

In the case of `Clc1ccc(-c2ccc(CNCc3ccccn3)o2)cc1`, the Potency is 12 µM (active).

`O=C(c1cccc(S(=O)(=O)Nc2ccccc2Cl)c1)N1CCN(c2ccccc2O)CC1`: the Potency was 15.1 µM (active).

On to `CC(=O)NC(c1ccc(Cl)cc1)c1ccc2cccnc2c1O` (stereo not drawn), for which the Potency is 1.9 µM (active).

On to `CC(C)n1ncc2c(C(=O)N3CCN(Cc4ccc(Br)s4)CC3)cc(C3CC3)nc21`, for which the “activity change, negative = inhibition” value is -21.5%.
